# Screening results (PubChem BioAssay)
# This is a sample that favours compounds with a hit; in the whole collection about 3.5% have one here.
# Autofluor counter – compound fluorescence in toxin protease inhibitor counterscreen. compound autofluorescence counterscreen, microsphere flow cytometry; hits give high values. fluorescence intensity (no concentration beside the values). 360,000 compounds, 3.1% hits. AID 624483; in the data active means fluorescence intensity above about 16000; inconclusive means no clear call, values can overlap the other calls
# BoNT A protease – BoNT/A light chain protease inhibitors, primary screen, biochemical, flow cytometry, MLPCN library | inhibition, % at 10 µM | 360,000 compounds, 0.17% hits | multiplex microsphere protease substrate cleavage | Botulinum neurotoxin type A light chain protease (Clostridium botulinum A str. ATCC 3502) | AID 588499, 2011; further: plate controls were buffer without enzyme for full effect and enzyme alone for no effect
# BoNT-F LC inh – BoNT/F light chain protease inhibitors, primary screen, biochemical, flow cytometry, MLPCN library; inhibition, % at 10 µM; Multiplex microsphere protease cleavage assay; AID 588497, 2011; Botulinum neurotoxin type F light chain protease (Clostridium botulinum); 360,000 compounds, 0.22% hits; in the data active means inhibition above about 35%, passing the limit was not always enough; inconclusive means no clear call, values can overlap the other calls; further: plate controls were buffer without enzyme for full effect and enzyme alone for no effect
# Anthrax LF inh2 – Bacillus anthracis LF protease inhibitors, primary screen, biochemical, multiplex microsphere, MLPCN library; Lethal factor (Bacillus anthracis), P15917; multiplex microsphere protease cleavage assay; inhibition, % at 10 µM; 360,000 compounds, 0.12% hits; further: plate controls were buffer without enzyme for full effect and enzyme alone for no effect
# * marks the source's active call; other numbers are inactive results; ? = inconclusive. Unless noted, no stated cut-off is given here; in the data, active means inhibition above about 30%; inconclusive means no clear call, values can overlap the other calls; inactive means below that.
SMILES,Autofluor counter,BoNT A protease,BoNT-F LC inh,Anthrax LF inh2
COc1ccc(S(=O)(=O)N2CCC(C(=O)NCCC(=O)Nc3nccs3)CC2)cc1,5390,0,-1,1
CCOC(=O)c1[nH]c(C)c(C(=O)NCCCN2CCOCC2)c1C,10335,1,8,-3
Cn1c(=O)c2c(nc(N3CCC(C(N)=O)CC3)n2CCSc2nc3ccccc3s2)n(C)c1=O,3565,1,4,-7
COC(=O)C1=C(C)NC(=O)C1(NS(=O)(=O)c1ccc(NC(C)=O)cc1)C(F)(F)F (stereo not drawn),19985*,-2,-4,-2
CC1CCCCN1S(=O)(=O)c1ccccc1[N+](=O)[O-] (stereo not drawn),8338,1,8,0
O=c1[nH]c2ccccc2n1CCCSCCCn1c(=O)[nH]c2ccccc21,19717*,?,3,-3
COc1ccc(N2CCN(C(=O)c3ccc(C(C)(C)C)cc3)CC2)cc1,2118,0,-9,-3
CN1CC(c2ccc(C#N)cc2)C2(COc3ccccc3C2=O)C12C(=O)Nc1ccccc12 (stereo not drawn),19424*,6,8,-7
COc1ccc(CNC(=O)[C@H](C)NC(=O)C2CCN(S(=O)(=O)c3ccc(C)cc3)CC2)cc1,18265*,?,6,-9
CCN1CCN(c2ccc(NC(=O)c3ccco3)cc2)CC1,6242,0,-6,0
CCCCCC(=O)Nc1c(-c2cccs2)c(=O)c2ccccc2n1C,16847*,-1,-1,2
COC12CC(=O)C(C(C)=O)=C(O)C1(C)c1c(O)c(C)c(O)c(C(C)=O)c1O2 (stereo not drawn),4289,-1,-5,-7
CC1C(c2ccccc2)N(C)C(c2ccccc2)CC1(O)c1ccccc1 (stereo not drawn),17483*,-6,-7,-6
O=C(c1cc(-c2cccs2)on1)N1CCc2ccccc2C1,22720*,2,0,-2
CCn1c(=S)sc2c(=O)n(CC(=O)Nc3cc(OC)ccc3OC)c(C)nc21,5694,0,4,0
Cn1c(Cn2nnc(-c3ccccc3)n2)nnc1SCc1ccccc1Cl,16202*,?,2,-1
Cc1nc(-c2cccc(NS(=O)(=O)c3cccc4ccccc34)c2)cs1,22200*,?,3,-1
CC(C)c1ccccc1NC(=O)COC(=O)c1cc(=O)[nH]c(=O)[nH]1,2401,0,4,-2
CN(C)C(CNC(=O)/C=C/c1cccc(Cl)c1)c1ccccc1 (stereo not drawn),4358,0,-1,2
COCCn1c(=NC(=O)c2cc(-c3cccs3)nc3ccccc23)sc2cc(S(N)(=O)=O)ccc21,2383,34*,2,12
N/C(=N\OC(=O)C12CC3CC(CC(C3)C1)C2)c1cccnc1,9199,0,13,1
O=C(NC(=S)N1CCCC1)c1cccc([N+](=O)[O-])c1,5406,0,5,3
Cc1cccc(Cn2c(Sc3nc(C)cs3)nc3c2c(=O)[nH]c(=O)n3C)c1,19241*,?,4,-3
COc1ccc2c(c1)c1nc3ccccc3nc1n2CCn1c(=O)oc2ccccc21,16506*,1,1,0
Cc1ccc(Oc2ccc(NC(=O)CCC(=O)OCC(=O)c3cccs3)cc2)cc1C,16284*,0,-1,-7
SMILES,Autofluor counter,BoNT A protease,BoNT-F LC inh,Anthrax LF inh2
CCC(=O)Nc1c(-c2cccs2)c(=O)c2ccccc2n1C,4280,1,2,-4
CCc1cc(C(=O)OC)c(NC(=O)CCC(=O)O)s1,21823*,1,0,1
O=C(O)c1cn(-c2ccccc2)c(=O)c2ccccc12,2861,0,2,-3
O=[N+]([O-])c1ccc(NS(=O)(=O)c2ccc(Cl)c(Cl)c2)cc1,5873,0,7,1
Cc1ccc(N2CC(C(=O)Nc3ccc(N(C)C)cc3)CC2=O)cc1C (stereo not drawn),19991*,1,-2,-3
COc1ccc(OCc2nc(C#N)c(N3CCN(c4ccc(OC)cc4)CC3)o2)cc1,5128,-1,-6,-8
CC1(C)Cc2ccccc2-c2nnc(-c3ccccn3)n21,20079*,0,-2,-5
CCC1(CC)C(=O)NC(=NCCc2c[nH]c3ccccc23)NC1=O,17043*,-2,-8,-2
Cc1ccc(-c2cc(=O)[nH][nH]2)c(C)c1,22424*,1,1,-1
CC(=O)Nc1cccc(-n2nnc(SCC(=O)Nc3ccc(F)c(Cl)c3)n2)c1,16932*,-51,-294,-50
COCCN(C(=O)CCC(=O)Nc1ccccn1)C(C(=O)NCCC(C)C)c1ccc(F)cc1 (stereo not drawn),3916,-2,-13,0
